Results on 9 compounds are retold here after PubChem BioAssay.

Usually viability stands for a read-out of living cells in per cent, often relative to untreated cells. By inhibition is commonly meant the relative decrease from the control value, in per cent.

Experiment [1] in a line: Her2 expression decrease, cell viability multiplex – SKBR3 breast tumor cells, AlphaScreen, ATP viability, primary screen (AID 461;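 active means Her2 level under about 52% in both replicate screens, with viability over 70% of control, limit read from the data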;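 on Her2 level: lower value means less Her2 protein in the cells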;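 on viability: percent of carrier control wells set as 100% viability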). The conditions noted are these: SKBR3 Her2 protein level, 18-24 h, measured here: SKBR3 viability, ATP luminescence, at 10 µM. A general note: Bead proximity is the source of the signal in Alpha formats.
Experiment [2] addresses Receptor tyrosine-protein kinase erbB-2 (Homo sapiens) (UniProt P04626). The description is as above. Particulars: 18-24 h, at 10 µM, stronger effect = lower value.
Experiment [3] in a line: reduced viability of SK-BR-3 breast cancer cells – cell-based, 24 h, human, pilot screen (AID 572;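 active means viability at or below 10% of carrier control in both of two separate runs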;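 further: compound exposure lasted between 18 and 24 h rather than exactly 24 h; 100% = carrier-treated control wells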). The conditions noted are these: SK-BR-3 viability, CellTiter-Glo luminescence, at 10 µM, stronger effect = lower value.
Experiment [4] in a line: HUVEC growth inhibition – cell-based, human, primary screen (AID 575;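 active means viability at or below 30% in both replicate assays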;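 further: 100% = median of untreated cell wells with 0.1% DMSO on each plate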). The conditions noted are these: HUVEC proliferation, CellTiter-Glo luminescence, 72 h; at 10 µM; stronger effect = lower value. For orientation: ATP-based viability assays read luminescence as a measure of living cells.
Experiment [5] in a line: H69AR cell proliferation blockers – human, duplicate replicates, primary screen (AID 580;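 active means viability at or under a set limit in both replicates, limit being median viability minus 3 SD, cut at about 48% in these data, passing the limit was not always enough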;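 further: 100% = mean luminescence of untreated wells and 0% = no signal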). Particulars: H69AR lung tumor cells viability, ATP luminescence, 72 h; at 10 µM; stronger effect = lower value.
Experiment [6] is described as follows: MRP1 drug-resistance reversers in H69AR cells – cell-based, doxorubicin co-treatment, pilot screen (AID 601). Particulars: CellTiter-Glo, 72 h, at 10 µM; for differential viability (reversal): stronger effect = higher value.
Experiment [7] can be described thus: yeast transport mutant growth inhibition pilot in 384-well plates, post-Golgi transport modulator project (AID 636; in the data active means inhibition above about 31%). Particulars: absorbance 615 nm, about 18 h, stronger effect = higher value.
A short description of experiment [8]: growth suppression of yeast trafficking mutant, preliminary HTS, modulators of trafficking downstream of Golgi apparatus project, 1536-format plate, OD 615 nm (AID 637; in the data active means inhibition above about 30%). Particulars: yeast transport mutant growth, absorbance 615 nm, 18 h; stronger effect = higher value.
Experiment [9] in a line: S. cerevisiae growth inhibition in permissive medium (OD615), pilot counter-assay for S. cerevisiae lifespan shortening project, permissive growth control (AID 705;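 active means growth inhibition above 25% in both replicates, a cutoff set 3 SD above the mean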). The conditions noted are these: OD615, 24 h, at 10 µM, stronger effect = higher value.
Experiment [10] in a line: S. cerevisiae growth inhibition in restrictive medium, OD615, pilot screen, restrictive growth control, yeast lifespan reduction project (AID 706;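 active means growth inhibition above a set limit, 3 SD over mean compound inhibition, in both replicates, cut at about 43% in these data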;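 further: modified DeaD lifespan yeast strain shifted to restrictive glucose medium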). The conditions noted are these: OD615, 48 h, at 10 µM, stronger effect = higher value.
A short description of experiment [11]: doxorubicin toxicity protection in MRP-1 cells – H69AR cells, CellTiter-Glo, duplicate, MRP-1 activator project, pilot screen (AID 807;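 active means viability increase at or above a cutoff of the median across tested compounds plus 3 SD, cut at about 8.5% in these data, passing the limit was not always enough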;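 further: compound pretreatment 18-22 h then 72 h combined with doxorubicin; 0% = doxorubicin alone and 100% = vehicle without doxorubicin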). The conditions noted are these: H69AR viability with doxorubicin, CellTiter-Glo luminescence; at 10 µM; stronger effect = higher value.
Experiment [12] can be described thus: viability of HCT116 without oncogenic beta-catenin – human colon tumor cells, pilot screen (AID 823;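 active means cell viability at or below a set limit in both duplicate runs, the limit being the all-compound median minus 4 SD, cut at about 23% in these data, passing the limit was not always enough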;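 further: 0% = wells killed by 20 µM Hyamine and 100% = untreated DMSO cell wells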). The conditions noted are these: HCT116 beta-catenin knockout viability, CellTiter-Glo, 60 h; at 10 µM; stronger effect = lower value.
Experiment [13] can be described thus: viability of PTEN-null HCT116 cells – cell-based, HCT116 clonal line, CellTiter-Glo, pilot screen (AID 824;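 active means viability at or below 27.92% in each of two runs, the all-compound median minus 4 SD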;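 further: 0% = 20 µM Hyamine control and 100% = vehicle cell control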). Particulars: HCT116 PTEN-deleted viability, 60 h, at 10 µM, stronger effect = lower value.
Experiment [14] can be described thus: RAM pathway blockade in budding yeast – dse1pr::URA3 reporter, 5-FOA selection, pilot screen (AID 869;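 active means inhibition over a set limit, the all-compound mean plus 3 SD, in both replicate runs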;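 further: 0% = DMSO wells with no growth and 100% = 10 µM 1-NA-PP1 with full growth; RAM network block rescues cells from 5-FOA so hits raise OD615 growth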). The conditions noted are these: S. cerevisiae dse1pr::URA3 5-FOA growth, OD615, 2 d; at 10 µM; stronger effect = higher value; strain carries analog-sensitive mutant Cbk1 kinase.
Experiment [15] is described as follows: RAM signaling pathway blockade in yeast – S. cerevisiae, Pdr1DBD-CYC8 efflux-inhibited sensitized strain, primary screen (AID 1298;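 active means RAM network inhibition above 8.4% in each of two replicates, 3 SD over the compound average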;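 further: 0% = DMSO untreated cells without growth and 100% = 10 µM 1-NA-PP1 full growth; higher means more yeast growth rescued from 5-FOA killing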). The conditions noted are these: S. cerevisiae cbk1-as DSE1-URA3 strain, 5-FOA growth OD615, 2 d; at 50 µM; stronger effect = higher value.
Where [16] appears, read: H69AR cells + 2 uM doxorubicin, measured here: viability with 2 uM doxorubicin, stronger effect = lower value.
Where [17] appears, read: H69AR cells, compound alone cytotoxicity.

Structures are written as SMILES. Inconclusive results are not listed. Calls of active or inactive are those of the source.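 How the source made its calls, unless noted: active means viability loss from added drug above about 55%, and viability with drug at most 40%, in both replicates (limit read from the data, passing the limit was not always enough); inconclusive means both conditions met in only one replicate; inactive means neither replicate meets both conditions.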

Receptor tyrosine-protein kinase erbB-2 (Homo sapiens), sequence (P04626 whole entry, looked up): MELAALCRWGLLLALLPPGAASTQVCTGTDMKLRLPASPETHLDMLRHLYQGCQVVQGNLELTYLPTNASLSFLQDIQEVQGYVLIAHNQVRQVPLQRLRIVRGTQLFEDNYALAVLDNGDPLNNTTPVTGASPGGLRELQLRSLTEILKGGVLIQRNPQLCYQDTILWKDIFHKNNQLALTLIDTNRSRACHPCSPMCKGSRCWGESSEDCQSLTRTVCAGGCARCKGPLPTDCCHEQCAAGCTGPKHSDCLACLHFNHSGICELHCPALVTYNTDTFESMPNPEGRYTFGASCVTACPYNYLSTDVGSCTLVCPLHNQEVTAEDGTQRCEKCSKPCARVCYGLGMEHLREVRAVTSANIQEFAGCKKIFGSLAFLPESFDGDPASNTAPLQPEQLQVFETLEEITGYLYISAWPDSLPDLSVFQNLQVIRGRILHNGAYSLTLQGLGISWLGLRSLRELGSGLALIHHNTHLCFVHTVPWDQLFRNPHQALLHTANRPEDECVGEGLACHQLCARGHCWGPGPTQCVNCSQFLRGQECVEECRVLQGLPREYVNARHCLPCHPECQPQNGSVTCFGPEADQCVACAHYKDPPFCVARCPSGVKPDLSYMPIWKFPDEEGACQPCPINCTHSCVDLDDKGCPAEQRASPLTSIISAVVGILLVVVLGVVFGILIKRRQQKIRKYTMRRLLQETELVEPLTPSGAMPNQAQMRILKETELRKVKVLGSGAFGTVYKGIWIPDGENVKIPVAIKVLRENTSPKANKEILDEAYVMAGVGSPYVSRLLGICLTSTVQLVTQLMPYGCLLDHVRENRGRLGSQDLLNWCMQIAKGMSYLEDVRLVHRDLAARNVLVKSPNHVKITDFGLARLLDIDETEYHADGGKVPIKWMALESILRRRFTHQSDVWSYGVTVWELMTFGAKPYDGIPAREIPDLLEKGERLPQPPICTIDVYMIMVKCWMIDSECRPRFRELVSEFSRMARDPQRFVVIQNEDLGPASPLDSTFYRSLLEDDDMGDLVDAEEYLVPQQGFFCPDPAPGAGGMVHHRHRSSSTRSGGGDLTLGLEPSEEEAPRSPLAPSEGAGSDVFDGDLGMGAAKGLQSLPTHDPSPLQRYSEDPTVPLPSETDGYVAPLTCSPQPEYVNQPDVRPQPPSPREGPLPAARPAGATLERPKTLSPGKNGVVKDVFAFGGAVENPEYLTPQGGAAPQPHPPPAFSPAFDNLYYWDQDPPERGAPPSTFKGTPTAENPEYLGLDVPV

In the case of `CCN(CC)c1ccc(NC(=O)CN2C(=O)CC(C)(C)S(=O)(=O)c3ccccc32)c(C)c1`, the viability was 102% in experiment [1]; 102% (inactive) in [3]; 102% (inactive) in experiment [4]; 84.8% (inactive) in [5]; 92.4% in experiment [6] (setting [16]); 84.8% in experiment [6] (setting [17]). Further, the viability in experiment [12] was 63.6% (inactive); in experiment [13], 78.1% (inactive). Moreover, the Her2 level in [2] is 111% (inactive). Also, in experiment [6] (H69AR cells + 2 uM doxorubicin), the differential viability (reversal) is -7.56% (inactive). In addition, the inhibition in experiment [7] was -4.8% (inactive); in [8], 0.83% (inactive); in experiment [14], 1.72% (inactive). In addition, the growth inhibition is -6.69% (inactive) in experiment [9] and -16.1% (inactive) in [10]. Further, in experiment [11], the viability increase is -4.31% (inactive). Also, the RAM network inhibition in experiment [15] is 3.26% (inactive).

Take `Cc1cnc(NC(=O)CSc2nnc(COc3c(C)cccc3C)o2)s1`: the viability was 83% in experiment [1]; 83% (inactive) in experiment [3]; 79.9% (inactive) in [4]; 87.1% (inactive) in [5]; 94% in experiment [6] (setting [16]); 87.1% in experiment [6] (setting [17]). The viability in experiment [12] is 93.9% (inactive); in [13], 86.1% (inactive). For the same compound, in [2], the Her2 level was 102% (inactive). The differential viability (reversal) in experiment [6] (H69AR cells + 2 uM doxorubicin) was -6.84% (inactive). The inhibition in experiment [7] is -5.33% (inactive); in [8], 4.83% (inactive); in experiment [14], 1.23% (inactive). For the same compound, the values for the growth inhibition in experiment [9] and in experiment [10] were -10.4% (inactive) and -2.15% (inactive), respectively. In addition, the viability increase in experiment [11] was -0.06% (inactive). Besides, the RAM network inhibition in [15] is 0.63% (inactive).

Take `C=CCn1c(=O)n(CCOC)c(=O)c2sc3ccccc3c21`: the viability in experiment [1] is 85%; in experiment [3], 85% (inactive); in experiment [4], 87.4% (inactive); in experiment [5], 86.8% (inactive); in experiment [6] (setting [16]), 100%; in [6] (setting [17]), 86.8%. The viability in [12] is 89.9% (inactive); in experiment [13], 86.7% (inactive). Moreover, the Her2 level in [2] is 105% (inactive). In addition, the differential viability (reversal) in experiment [6] (H69AR cells + 2 uM doxorubicin) is -13.7% (inactive). Further, the inhibition in experiment [7] was -0.53% (inactive); in experiment [8], 4.33% (inactive); in [14], 0.25% (inactive). The growth inhibition is -13.3% (inactive) in [9] and -5.77% (inactive) in experiment [10]. Moreover, the viability increase in experiment [11] was -4.03% (inactive). The RAM network inhibition in experiment [15] was 1.71% (inactive).

Turning to `COc1ccccc1CNC(=O)C1CCC(CNc2c(N3CCOCC3)c(=O)c2=O)CC1` (stereo not drawn), the viability was 90.5% in [1]; 90.5% (inactive) in experiment [3]; 86.7% (inactive) in [4]; 105% (inactive) in [5]; 92.8% in experiment [6] (setting [16]); 105% in experiment [6] (setting [17]). Further, the viability was 101% (inactive) in experiment [12] and 104% (inactive) in experiment [13]. The Her2 level in [2] was 126% (inactive). In addition, the differential viability (reversal) in experiment [6] (H69AR cells + 2 uM doxorubicin) was 12% (inactive). Moreover, the figures for the inhibition in experiment [7], in experiment [8] and in [14] were 1.03% (inactive), 3% (inactive) and 1.35% (inactive), respectively. The figures for the growth inhibition in experiment [9] and in experiment [10] were -3.5% (inactive) and 8.34% (inactive), respectively. Further, the viability increase in [11] is 0.11% (inactive). Moreover, in experiment [15], the RAM network inhibition is 3.53% (inactive).

For `O=C(CSc1ncnc2nc[nH]c12)c1ccc(Cl)cc1`, the viability is 76% in [1]; 76% (inactive) in [3]; 63% (inactive) in experiment [4]; 91.1% (inactive) in experiment [5]; 99.7% in experiment [6] (setting [16]); 91.1% in experiment [6] (setting [17]). The viability was 39.8% (inactive) in experiment [12] and 37.7% (inactive) in experiment [13]. The Her2 level in [2] is 98% (inactive). In addition, the differential viability (reversal) in experiment [6] (H69AR cells + 2 uM doxorubicin) was -8.57% (inactive). The inhibition in experiment [7] was -3.47% (inactive); in experiment [8] it was 2.13% (inactive); in [14], 1.29% (inactive). Moreover, the growth inhibition in [9] is 1.02% (inactive); in experiment [10], 11.4% (inactive). Also, in experiment [11], the viability increase is -1.43% (inactive). In addition, the RAM network inhibition in experiment [15] was 5.06% (inactive).

Consider `CSc1nc2ccccc2c(=O)n1N`, for which the viability in experiment [1] was 109%; in experiment [3] it was 109% (inactive); in [4], 93.9% (inactive); in experiment [5] it was 97.5% (inactive); in [6] (setting [16]) it was 93.1%; in experiment [6] (setting [17]) it was 97.5%. In addition, the figures for the viability in experiment [12] and in experiment [13] were 92.2% (inactive) and 103% (inactive), respectively. In addition, the Her2 level in experiment [2] is 94.5% (inactive). In addition, the differential viability (reversal) in experiment [6] (H69AR cells + 2 uM doxorubicin) is 4.46% (inactive). Moreover, the inhibition in experiment [7] was -3.78% (inactive); in [8], -1.48% (inactive); in [14], 1.75% (inactive). The growth inhibition was -16.4% (inactive) in experiment [9] and 6.12% (inactive) in experiment [10]. For the same compound, in [11], the viability increase was -1.1% (inactive). Moreover, in [15], the RAM network inhibition is 4.29% (inactive).

Regarding `Cc1nnc(NC(=O)CSc2nc3c(c(=O)n2C)SC(C)C3)s1` (stereo not drawn), the viability is 89% in experiment [1]; 89% (inactive) in experiment [3]; 79.4% (inactive) in experiment [4]; 84.8% (inactive) in [5]; 80% in experiment [6] (setting [16]); 84.8% in experiment [6] (setting [17]). In addition, the figures for the viability in [12] and in [13] were 104% (inactive) and 99.6% (inactive), respectively. For the same compound, the Her2 level in experiment [2] is 80% (inactive). Also, the differential viability (reversal) in experiment [6] (H69AR cells + 2 uM doxorubicin) was 4.81% (inactive). Moreover, the inhibition was -6.27% (inactive) in [7], 4.17% (inactive) in experiment [8] and 2.09% (inactive) in experiment [14]. The growth inhibition in [9] is -11.1% (inactive); in experiment [10] it was -18.2% (inactive). For the same compound, in [11], the viability increase was 0.31% (inactive). The RAM network inhibition in [15] was 9.95% (inactive).

Consider `CCC(Oc1ccccc1)C(=O)Nc1ccccc1OC` (stereo not drawn), for which the viability in experiment [1] is 86%; in experiment [3] it was 86% (inactive); in [4], 99.4% (inactive); in experiment [5], 97.4% (inactive); in experiment [6] (setting [16]), 84.8%; in experiment [6] (setting [17]), 97.4%. Moreover, the viability is 90% (inactive) in experiment [12] and 87% (inactive) in [13]. For the same compound, the Her2 level in experiment [2] is 72.5% (inactive). The differential viability (reversal) in [6] (H69AR cells + 2 uM doxorubicin) is 12.6% (inactive). Besides, the inhibition in [7] was -6.35% (inactive); in experiment [8], 3.61% (inactive); in experiment [14], 1.94% (inactive). In addition, the growth inhibition in experiment [9] is -1.92% (inactive); in [10] it was 8.91% (inactive). The viability increase in [11] was -3.52% (inactive). In addition, in experiment [15], the RAM network inhibition is 5.73% (inactive).

Take `Cn1cccc1Cc1nnc(SCC(=O)NCc2ccc(F)cc2)n1-c1ccc(F)cc1`: the viability in experiment [1] was 94.5%; in experiment [3] it was 94.5% (inactive); in experiment [4], 80.9% (inactive); in experiment [5], 89% (inactive); in [6] (setting [16]), 93%; in [6] (setting [17]), 89%. For the same compound, the viability in experiment [12] is 97.6% (inactive); in experiment [13], 93.4% (inactive). For the same compound, in [2], the Her2 level is 108% (inactive). In addition, the differential viability (reversal) in [6] (H69AR cells + 2 uM doxorubicin) is -4% (inactive). Further, the inhibition is -1.07% (inactive) in experiment [7], 13.3% (inactive) in [8] and 2.13% (inactive) in [14]. Also, the growth inhibition is -3.33% (inactive) in experiment [9] and 8.56% (inactive) in [10]. In experiment [11], the viability increase was -0.43% (inactive). For the same compound, the RAM network inhibition in experiment [15] is 6.3% (inactive).
